In PubChem BioAssay (NCATS):
Results filed as inconclusive are left out. Unless noted, the call rests on the fitted dose curve; in most records, active means well fitted curve in either direction with a large enough effect (not every such curve was filed as active); inconclusive means small, poorly fitted or top-dose-only effect, or another doubt; inactive means flat fitted curve, though single readings scatter.

What was measured:
[1] = AP1 Signaling Pathway (AID 357); details: ME-180 AP-1-bla reporter, EGF-induced, beta-lactamase ratio, 5 h; at 17.2 µM (top of the series) unless noted;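 further: ME-180 reporter cells stimulated with EGF at its EC50 level; on the % scale 0 is the no-effect control and ±100 the full control effect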
In short: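 First, ME-180 AP-1-bla cells were cultured overnight at 37 °C in low-serum Opti-MEM. Next, titrated compounds with EC50 EGF were incubated 5 hours. Finally, CCF4 was added for 2.5 hours and the 460/530 nm ratio recorded.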

[2] = NFAT Signaling Pathway (AID 444); details: Jurkat NFAT-bla M1, carbachol, beta-lactamase ratio, 5 h; at 17.2 µM (top of the series) unless noted;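 further: carbachol stimulus at about its EC50 of 1 µM final; on the % scale 0 is the no-effect control and ±100 the full control effect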
In short: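 Read-out: CCF4 FRET ratio (460 nm/530 nm) after 1 h RT dye loading, used for %activity and AC50 from titration series. Cells: Jurkat NFAT-β-lactamase/M1 line, treated with compound plus 1 uM carbachol for 5 h, 37 °C.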

[3] = Stat Signaling Pathway (AID 446); details: ME-180 SIE beta-lactamase reporter, IL-6 stimulated, 5 h; at 17.2 µM (top of the series) unless noted;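 further: ME-180 cervical cancer cells given 40 pM IL-6 alongside compound; SIE-controlled beta-lactamase reporter measured as 460/530 nm FRET emission ratio; on the % scale 0 is the no-effect control and ±100 the full control effect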
In short: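 Screening format detects activators and inhibitors alike: ME-180 SIE-bla cells stimulated at 40 pM IL-6 for 5 hrs with compound, then dual-emission beta-lactamase read at 405 nm excitation.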

[4] = biological target: Glucocorticoid receptor (Homo sapiens) (UniProt P04150); assay: GR-GFP Redistribution (AID 450;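 active means compounds whose dose series gives a full or clear partial fitted curve of increased nuclear translocation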; further: potency means the concentration at half of the fitted maximal effect)
Chain of Glucocorticoid receptor (Homo sapiens) (P04150 whole entry, looked up): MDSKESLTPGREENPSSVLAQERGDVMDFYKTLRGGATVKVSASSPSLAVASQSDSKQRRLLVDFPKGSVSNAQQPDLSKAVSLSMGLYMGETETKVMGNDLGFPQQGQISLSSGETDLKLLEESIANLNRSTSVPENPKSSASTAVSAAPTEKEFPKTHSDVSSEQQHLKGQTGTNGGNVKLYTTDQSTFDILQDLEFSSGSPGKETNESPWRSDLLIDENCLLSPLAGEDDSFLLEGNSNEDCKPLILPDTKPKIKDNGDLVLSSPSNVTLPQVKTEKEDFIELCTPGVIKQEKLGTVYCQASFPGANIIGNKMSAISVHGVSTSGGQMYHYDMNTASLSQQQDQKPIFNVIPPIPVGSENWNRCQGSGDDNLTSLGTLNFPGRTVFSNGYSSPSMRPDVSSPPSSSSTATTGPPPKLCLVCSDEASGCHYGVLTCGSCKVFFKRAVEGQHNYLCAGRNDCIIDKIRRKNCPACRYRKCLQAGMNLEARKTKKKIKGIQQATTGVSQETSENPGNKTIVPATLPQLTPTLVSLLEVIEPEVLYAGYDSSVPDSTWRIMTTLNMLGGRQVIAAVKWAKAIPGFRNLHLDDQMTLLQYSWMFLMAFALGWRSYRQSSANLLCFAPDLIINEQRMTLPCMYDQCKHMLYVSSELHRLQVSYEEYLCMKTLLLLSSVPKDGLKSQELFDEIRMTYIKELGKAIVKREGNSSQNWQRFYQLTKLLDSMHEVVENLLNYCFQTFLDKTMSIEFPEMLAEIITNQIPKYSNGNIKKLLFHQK

O=C(Nc1nc(=O)c2ccccc2s1)c1ccccc1
inactive: activity change, negative = inhibition [1] -10.8% | activity change, negative = inhibition [2] -15.9% | activity, negative = inhibition [3] -3.03% | Potency [4] > 20.6 µM

CC1(C)CC(=O)C2=C(C1)N(Cc1ccco1)C(=O)C2(O)C(F)(F)F (centres undefined)
inactive: activity change, negative = inhibition [1] 11.1% | activity change, negative = inhibition [2] -3.91% | activity, negative = inhibition [3] -2.61% | Potency [4] > 20.6 µM

Cc1ccc(C2CC(c3cccs3)n3nc(N)nc3N2)cc1 (centres undefined)
inactive: activity change, negative = inhibition [1] 2.57% | activity change, negative = inhibition [2] 6.31% | activity, negative = inhibition [3] 3.76% | Potency [4] > 20.6 µM

CCOC(=O)c1c(C)n(C)c2ccc(OC)c(NC(=O)CCN3CCSCC3)c12
inactive: activity change, negative = inhibition [1] 2.45% | activity change, negative = inhibition [2] 4.14% | activity, negative = inhibition [3] 7.06% | Potency [4] > 20.6 µM

CC(=O)N=C(N)Sc1nc2ccccc2[nH]1
inactive: activity change, negative = inhibition [1] 12.8% | activity change, negative = inhibition [2] -12.3% | activity, negative = inhibition [3] 1.5% | Potency [4] > 20.6 µM

CCn1c(SCC(=O)NCc2ccco2)nnc1-c1ccc(N)cc1
inactive: activity change, negative = inhibition [1] 0.344% | activity change, negative = inhibition [2] 16.3% | activity, negative = inhibition [3] -0.962% | Potency [4] > 20.6 µM

CCCc1cc(=O)oc2c(CN3CCCC3)c(O)ccc12
inactive: activity change, negative = inhibition [1] -13.6% | activity change, negative = inhibition [2] 8.87% | activity, negative = inhibition [3] 2.68% | Potency [4] > 20.6 µM

CC1(C)CC(=O)C=C(NCc2ccncc2)C1
inactive: activity change, negative = inhibition [1] 10% | activity change, negative = inhibition [2] -8.43% | activity, negative = inhibition [3] 8.27% | Potency [4] > 20.6 µM

CC(C)Cc1nc2n[nH]c(N)c2c2c1CCC2
inactive: activity change, negative = inhibition [1] 2.89% | activity change, negative = inhibition [2] 28.5% | activity, negative = inhibition [3] -5.62% | Potency [4] > 20.6 µM

CC(C)N1CCc2c(sc(N)c2C#N)C1
inactive: activity change, negative = inhibition [1] 5.12% | activity change, negative = inhibition [2] -22.4% | activity, negative = inhibition [3] -5% | Potency [4] > 20.6 µM

C=CCN(C)CCCNC(=O)/C=N/O
inactive: activity change, negative = inhibition [1] -0.81% | activity change, negative = inhibition [2] 2.2% | activity, negative = inhibition [3] 3.74% | Potency [4] > 20.6 µM

Cc1ccccc1N1C(=O)C2ON(c3ccccc3)C(c3ccncc3)C2C1=O (centres undefined)
inactive: activity change, negative = inhibition [1] 5.78% | activity change, negative = inhibition [2] 18.5% | activity, negative = inhibition [3] 1.29% | Potency [4] > 20.6 µM

COc1ccc(C(CC(=O)O)NC(=O)OC(C)(C)C)cc1 (centres undefined)
inactive: activity change, negative = inhibition [1] 12.1% | activity change, negative = inhibition [2] -0.371% | activity, negative = inhibition [3] 3.55% | Potency [4] > 20.6 µM

CC(C)Cc1[nH]c(=O)c(C#N)c2c1CCCC2
inactive: activity change, negative = inhibition [1] 3.62% | activity change, negative = inhibition [2] 2.23% | activity, negative = inhibition [3] 8.54% | Potency [4] > 20.6 µM

CC1(C)C/C(=C(/C#N)C(N)=O)CCO1
inactive: activity change, negative = inhibition [1] -0.694% | activity change, negative = inhibition [2] 2.44% | activity, negative = inhibition [3] 4.37% | Potency [4] > 20.6 µM

COc1ccccc1C1/C(=C(/O)c2ccc(C)cc2)C(=O)C(=O)N1CCN1CCOCC1 (centres undefined)
inactive: activity change, negative = inhibition [1] -9.75% | activity change, negative = inhibition [2] 19.8% | activity, negative = inhibition [3] 1.99% | Potency [4] > 20.6 µM

Cc1ccc(/C=c2\sc3n(c2=O)CN(c2ccc(Br)cc2)CN=3)o1
inactive: activity change, negative = inhibition [1] 25.9% | activity change, negative = inhibition [2] -11.3% | activity, negative = inhibition [3] 0.614% | Potency [4] > 20.6 µM

Cc1c(Cl)cccc1N1C(=O)C2ON(c3ccccc3)C(c3cccnc3)C2C1=O (centres undefined)
inactive: activity change, negative = inhibition [1] 4.21% | activity change, negative = inhibition [2] 0.827% | activity, negative = inhibition [3] 0.542% | Potency [4] > 20.6 µM

Cc1c(NC(=O)c2ccc(=O)oc2)c(=O)n(-c2ccccc2)n1C
inactive: activity change, negative = inhibition [1] 10.3% | activity change, negative = inhibition [2] -22.5% | activity, negative = inhibition [3] 2.43% | Potency [4] > 20.6 µM

CCOCCn1c(SCc2c(F)cccc2Cl)nc2c1c(=O)[nH]c(=O)n2C
inactive: activity change, negative = inhibition [1] -8.65% | activity change, negative = inhibition [2] -17.4% | activity, negative = inhibition [3] -2.5% | Potency [4] > 20.6 µM

CN(C)CC(O)COc1ccc(C(C)(C)c2ccc(OCC(O)CN(C)C)cc2)cc1 (centres undefined)
inactive: activity change, negative = inhibition [1] -0.00757% | activity change, negative = inhibition [2] 1.57% | activity, negative = inhibition [3] -4.4% | Potency [4] > 20.6 µM

CCc1nc(N2CCOCC2)c(C#N)c2c1CCCC2
inactive: activity change, negative = inhibition [1] -3.85% | activity change, negative = inhibition [2] -21.8% | activity, negative = inhibition [3] -7.54% | Potency [4] > 20.6 µM

Cc1nnc2n(-c3ccccc3)c(=O)c3c4c(sc3n12)COC(C)(C)C4
inactive: activity change, negative = inhibition [1] 4.08% | activity change, negative = inhibition [2] -10.7% | activity, negative = inhibition [3] -0.141% | Potency [4] > 20.6 µM

CCCCN1C(=O)C(O)=C(C(C)=O)C1c1ccc(OC)cc1OC (centres undefined)
inactive: activity change, negative = inhibition [1] 8.36% | activity change, negative = inhibition [2] 16.7% | activity, negative = inhibition [3] -4.22% | Potency [4] > 20.6 µM

c1coc(-c2nc3nc4ccccc4nc3n2-c2ccc3c(c2)OCCO3)c1
inactive: activity change, negative = inhibition [1] -28.6% | activity change, negative = inhibition [2] 21.1% | activity, negative = inhibition [3] -8.28% | Potency [4] > 20.6 µM

COc1ccc(OC)c(C2NC(=O)c3sc(=S)n(-c4ccccc4)c3N2)c1 (centres undefined)
inactive: activity change, negative = inhibition [1] -13.3% | activity change, negative = inhibition [2] -12.2% | activity, negative = inhibition [3] -13.8% | Potency [4] > 20.6 µM
